Assay outcomes: PubChem, National Center for Advancing Translational Sciences (NCATS)
Most compounds without a hit are left out; they make up all but 10% or so of the library.
Six1-Eya2 blk: blocks human Six1 binding to Eya2. AlphaScreen GST-Six1/His-Eya2 binding, biochemical; hits give low values. actives 0.56% (n = 360,000). Q15475+O00167. AID 651725. activity change, % (concentration not given with the values); in the data active = activity change below about -65%; inconclusive = mostly about -30% to -63%; note: % is set by controls: 0 for no effect and ±100 for the full control effect
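GST-Six1 + His-Eya2 (5X stock: 250/500 nM); Tris pH 8.0, 300 mM NaCl, 0.05% BSA, 0.02% Tween 20; GSH donor/Ni acceptor beads; 1 h 37 °C dark; AlphaScreen readout.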
CtBP-E1A blk: CtBP/E1A binding inhibition. activity change, % (no concentration beside the values). actives 0.49% (n = 340,000). AlphaScreen GST-E1A/His-CtBP binding, 1536-well; hits give low values; in the data active = activity change below about -65%; inconclusive = mostly about -30% to -63%; note: % is set by controls: 0 for no effect and ±100 for the full control effect
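Homogeneous bead-based format: GST-tagged E1A captured on glutathione donor beads, His-tagged CtBP on nickel acceptor beads; compounds precede bead addition by 2 h at 37 °C.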
HP1b chromo inh: inhibitors of HP1-beta chromodomain binding to methylated histone tails. AlphaScreen HP1-beta / biotin-H3K9me3 peptide binding. Potency, µM (top dose mostly 114 µM), without a hit: top-dose activity change, negative = inhibition, actives largely listed as inhibitors. actives 0.56% (n = 390,000). AID 540317; note: potency is the fitted concentration of half-maximal effect; nearly all actives have a fitted effect of over 70% in size
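AlphaScreen: HP1-beta (50 nM) preformed 30 min with biotin-H3(1-18)K9me3 peptide (50 nM) in PBS pH 7.4, 0.01% Tween-20. Compound added for 30 min at RT, then streptavidin donor/nickel chelate acceptor beads (10 ug/mL) for 30 min.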
BAZ2B block: BAZ2B (human) inhibition | Q9UIF8 | AlphaScreen BAZ2B-H3K14Ac peptide displacement | Potency, µM (titrated, usually from 114 µM), without a hit: at the top dose activity change, negative = inhibition, usual class: inhibitors | actives 4.4% (n = 360,000) | AID 504333; note: potency is the fitted concentration of half-maximal effect; % is set by controls: 0 for no effect and ±100 for the full control effect; nearly all actives have a fitted effect of over 60% in size
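AlphaScreen displacement: compounds (up to 110uM) incubated 30 min at room temperature with a preformed 50 nM BAZ2B/50 nM biotinylated H3K14Ac peptide complex in PBS pH 7.4 with Tween-20. Donor and acceptor beads at 10 ug/mL final added, 20 min light-protected before reading.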
G9a block: blocks human histone lysine methyltransferase G9a | Q96KQ7 | G9a H3K9 monomethylation, AlphaScreen, 2 h | Potency, µM (highest dose often 102 µM), for the others: at the top dose activity, negative = inhibition, usual class: inhibitors | actives 8.8% (n = 350,000) | AID 504332; note: potency is the fitted concentration of half-maximal effect; % is set by controls: 0 for no effect and ±100 for the full control effect; nearly all actives have a fitted effect of over 75% in size
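Chemiluminescent proximity detection of H3K9 monomethylation, read after 10 min bead incubation in the dark. Reaction: 20 nM G9a, 500 nM biotin-H3K9 peptide, 20 uM SAM cofactor, 2 h, room temperature, following 15 min enzyme-compound preincubation.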
JMJD2A Tudor inh: JMJD2A Tudor domain (human) inhibition; Potency, µM (highest dose often 114 µM), without a hit: top-dose activity change, negative = inhibition, usual class: inhibitors; actives 4.4% (n = 390,000); AlphaScreen JMJD2A-Tudor / H3K4me3 peptide binding; note: potency is the fitted concentration of half-maximal effect; % is set by controls: 0 for no effect and ±100 for the full control effect; nearly all actives have a fitted effect of over 50% in size
Target sequence (O75164 whole entry, looked up, the tested form may be a part): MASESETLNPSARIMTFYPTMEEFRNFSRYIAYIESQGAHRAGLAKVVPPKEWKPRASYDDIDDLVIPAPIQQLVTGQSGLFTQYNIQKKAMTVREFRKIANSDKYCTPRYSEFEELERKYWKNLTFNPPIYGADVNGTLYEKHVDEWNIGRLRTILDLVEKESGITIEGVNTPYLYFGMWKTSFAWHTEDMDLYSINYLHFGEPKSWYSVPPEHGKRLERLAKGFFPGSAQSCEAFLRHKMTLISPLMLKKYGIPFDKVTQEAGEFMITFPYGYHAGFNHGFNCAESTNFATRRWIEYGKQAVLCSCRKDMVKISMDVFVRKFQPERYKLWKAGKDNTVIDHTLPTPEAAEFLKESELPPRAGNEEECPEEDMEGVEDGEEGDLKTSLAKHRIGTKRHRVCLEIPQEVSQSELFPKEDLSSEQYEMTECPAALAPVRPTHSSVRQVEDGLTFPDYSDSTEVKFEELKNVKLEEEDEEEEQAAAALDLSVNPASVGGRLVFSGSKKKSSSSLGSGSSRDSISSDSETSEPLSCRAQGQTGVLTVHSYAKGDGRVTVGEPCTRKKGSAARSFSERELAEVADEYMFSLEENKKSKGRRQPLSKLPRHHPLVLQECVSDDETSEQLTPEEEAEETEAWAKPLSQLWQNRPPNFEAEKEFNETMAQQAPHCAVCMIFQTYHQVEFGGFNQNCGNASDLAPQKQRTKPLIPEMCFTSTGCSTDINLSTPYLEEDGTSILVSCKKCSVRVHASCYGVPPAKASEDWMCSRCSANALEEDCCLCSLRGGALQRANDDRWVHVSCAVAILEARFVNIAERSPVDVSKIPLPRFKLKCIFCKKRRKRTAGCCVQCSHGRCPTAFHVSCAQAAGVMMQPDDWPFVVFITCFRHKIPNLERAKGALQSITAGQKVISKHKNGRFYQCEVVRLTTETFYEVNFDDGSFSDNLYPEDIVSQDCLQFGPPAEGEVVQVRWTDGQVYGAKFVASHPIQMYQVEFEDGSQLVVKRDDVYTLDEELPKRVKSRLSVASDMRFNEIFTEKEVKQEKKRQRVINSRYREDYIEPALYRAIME
* = called active by the depositor; ? = inconclusive; . = no result given; ! = not confirmed by another sample; [ ] = dose if it differs, or a comment. Unless noted, calls come from the whole dose curve; as a rule, active = well fitted inhibition curve with a large enough effect; inconclusive = small, poorly fitted or top-dose-only effect; inactive = no such curve, though single readings can be large or run the other way.

SMILES	Six1-Eya2 blk	CtBP-E1A blk	HP1b chromo inh	BAZ2B block	G9a block	JMJD2A Tudor inh
CC(C)Cn1c(SCC(=O)N(C)c2c(N)n(Cc3ccccc3)c(=O)[nH]c2=O)nc2ccccc21	3.1	-4.5	?	8.2%	15.8µM*	-21.9%
CCN(CC)S(=O)(=O)c1ccc(C(=O)NC(=S)N(CCC#N)Cc2cccnc2)cc1	2.4	6.9	17.6%	3.6%	12.6µM*	-9.0%
O=C(CN1CCN(Cc2ccccc2)CC1)N/N=C/c1ccc(Br)s1	2.2	-2.4	23.5%	-6.2%	.	-0.4%
O=c1c2c(-c3ccc([N+](=O)[O-])cc3)csc2nc2n1CCCCC2	0.6	-11.3	?	?	35.5µM*	?
C[C@]12c3[nH]c4ccc(Cl)cc4c3CCN1C(=O)[C@@H](CC(=O)NCCCn1ccnc1)C[C@@H]2C(=O)N1CCCCC1	-9.7	-8.4	12.8%	.	.	?
COc1cc(C)c2c(c1C=O)Oc1c(c(C)c(O)c3c1C(O)OC3=O)OC2=O (stereo not given)	?	-4.1	-34.7%	79.4µM*	?	79.4µM*
C=CCNc1oc(-c2ccco2)nc1S(=O)(=O)c1ccccc1	5.3	3.8	12.2%	-37.4%	25.1µM*	-16.0%
COc1ccc(C2C(C(=O)c3ccco3)=C(O)C(=O)N2CC2CCCO2)cc1OC (stereo not given)	7.3	-1.9	-27.9%	-35.9%	50.1µM*	-31.0%
COc1cccc(NC(=O)Cn2c(CCC(=O)O)ccc2-c2ccc(Cl)cc2)c1	3.5	4.0	-13.0%	44.7µM*	.	-22.0%
O=C1N=C(N2C=CC(=C3C=CNC=C3)C=C2)/C(=C/N=NC(=O)c2ccccc2O)S1	-18.5	-25.7	44.7µM*	50.1µM*	70.8µM*	?
COC(=O)C(N)CS (stereo not given)	.	.	.	.	-45.5%[2.33 µM]	.
O=C(NNc1cc(Cl)ccc1Cl)C1CCC1	-10.2	-2.1	-4.7%	0.1%	50.1µM*	70.8µM*
COc1ccc(N2CCN(C(=O)c3csc4ccccc34)CC2)cc1	-28.3	-27.5	-24.9%	-30.5%	20µM*	?
O=c1c2c(-c3ccccc3)csc2nc2n1CCC2	18.8	0.0	-19.8%	8.8%	-36.4%[12.7 µM]	-19.5%
C[C@@H]1CN=C2N(CCNC(=O)CCC3CCCCC3)[C@H](Cc3ccc(O)cc3)CN21	4.4	2.3	-10.3%	-28.3%	3.2%[12.7 µM]	50.1µM*
O=C(C1=C(O)C(=O)N(CC2CCCO2)C1c1ccccc1)c1ccco1 (stereo not given)	2.6	3.3	-12.8%	-2.3%	44.7µM*	-15.5%
COc1ccc2c(c1)c(=O)oc1c(C)c(OCc3ccc(C(=O)O)cc3)ccc12	-14.8	.	25.6%	50.1µM*	?	50.1µM*
CC1=CC(=O)C(C(C)C)=C/C1=N/OS(=O)(=O)c1ccccc1	?	.	?	14.1µM*	.	44.7µM*
Cc1ccc(S(=O)(=O)/N=C(/Sc2ccccc2C(=O)O)c2ccccc2)cc1	-14.5	-15.2	22.4µM*!	-22.2%	.	-22.5%
O=C(N/C(=C/c1ccc(Br)cc1)C(=O)N1CCOCC1)c1cccs1	-4.6	-5.0	26.1%	-5.0%	.	-11.0%
CNS(=O)(=O)c1ccc(NC(=O)c2ccccn2)cc1	3.8	-1.5	-4.3%	7.4%	10.6%[59 µM]	12.6µM*
CC1=NN(c2cccc(F)c2)C(=O)/C1=C/c1ccc(N(C)C)cc1	12.0	-2.7	-2.4%	-26.1%	-15.9%	-17.3%
O=C(O)c1ccccc1Nc1ccc([N+](=O)[O-])c2nonc12	7.1	-8.8	?	39.8µM*	44.7µM*	-31.5%
CCN(c1ccc(NC(=O)COC(=O)/C=C/c2cccs2)cc1)C(C)C	?	?	35.5µM*	17.8µM*	8.91µM*	22.4µM*
O=C1/C(=C/c2cccc([N+](=O)[O-])c2)CCc2ccccc21	-1.5	-16.0	-29.5%	?	?	?
SMILES	Six1-Eya2 blk	CtBP-E1A blk	HP1b chromo inh	BAZ2B block	G9a block	JMJD2A Tudor inh
C=CCC(NCc1ccccc1)c1ccccc1 (stereo not given)	39.7	0.9	41.2%	-4.1%	-37.4%[59 µM]	3.8%
CC1(C(=O)NCc2ccco2)CCN1C(=O)C1(c2ccccc2)CC1 (stereo not given)	14.3	-8.2	.	.	.	.
CCC(=O)Nc1ccc2c(c1)ncn2-c1ccccc1OC	10.9	9.5	23.6%	14.3%	44.7µM*	-23.0%
COc1ccc(/C=N/N2CCN(C)CC2)cc1O	2.5	8.8	-6.3%	15.2%	31.6µM*	-13.7%
Cc1cc[n+](CCC(=O)O)c2ccccc12	-3.1	0.8	20.0%	?	?	?
N#CCCN(Cc1cccnc1)C(=S)NCc1ccco1	3.7	5.9	1.7%	-14.8%	20µM*	-2.1%
C=CCCC(=O)Nc1nc(C)c(-c2csc(Nc3ccccc3OC)n2)s1	-12.9	.	-9.2%	?	25.1µM*	?
CSc1ccc(C2c3c(oc4cc(C)cc(C)c4c3=O)C(=O)N2CCO)cc1 (stereo not given)	.	.	15.4%	-5.3%	-3.3%[59 µM]	-8.5%
COc1cc(NC(=O)CSc2ccc(-c3ccco3)nn2)cc(OC)c1	-10.4	-7.8	28.7%	-38.5%	?	-31.6%
Cc1ccc(C(=O)Oc2ccc(Br)cc2C(=S)N2CCOCC2)cc1	-9.7	?	?	-13.5%	39.8µM*	-21.4%
O=C(O)CN1CCN(Cc2ccccc2Cl)C1=O	2.6	4.9	11.8%	2.6%	7.9%	-28.2%
C=CCn1c(C)c(/C=C/c2cc[n+](C)cc2)c2ccccc21	8.3	8.4	23.9%	3.4%	44.7µM*	-8.3%
Cn1c(=O)c2[nH]c(CNCc3ccccc3Cl)nc2n(C)c1=O	-18.4	-18.3	29.5%	46.3%	78.9%[59 µM]	-12.1%
Cc1nnc(SCC(=O)Nc2cc(S(=O)(=O)N3CCOCC3)ccc2C)s1	-1.7	-2.2	36.0%	-0.5%	-48.2%	-15.6%
N#Cc1c(C(F)(F)F)cc(-c2ccco2)nc1SCc1ccncc1	8.9	11.7	60.2%	7.4%	?	4.2%
CC1=NCCN1S(=O)(=O)c1cc([N+](=O)[O-])ccc1Cl	3.4	14.2	-15.6%	-13.8%	44.7µM*	-1.0%
CN(C)c1ccc(/C=C(/C#N)C(=O)NCc2ccccc2)o1	-2.4	-2.2	39.7%	-11.4%	3.55µM*	-1.4%
COC(=O)Nc1cc(C(=O)c2ccc(Cl)cc2Cl)c[nH]1	-9.6	.	-17.9%	?	50.1µM*	?
